KDM5B inhibitor = Primary screen for KDM5B Histone Demethylases FDH-coupled qHTS | Lysine-specific demethylase 5B (Homo sapiens), Q9UGL1 | KDM5B demethylase, FDH-coupled NADH fluorescence (FDH is formaldehyde dehydrogenase) | Potency, µM (highest dose often 57.7 µM), most hits filed as inhibitors | 220,000 tested, 2.6% active | AID 1347165, 2019; active means well fitted inhibition curve with a large enough effect; further: nearly all actives have a fitted effect of over 70% in size
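Measured: NADH fluorescence change, 30 min, RT. System: KDM5BΔAP 200 nM final, H3K4me3 peptide, α-KG, Fe(II), ascorbate, NAD⁺ plus FDH, pH 7.5 HEPES. Compounds: titrated, 10 min pre-incubation with enzyme.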
Of the large screens only hits and unclear results are named; the others gave an inactive call. The sample as a whole holds a higher share of hits than the screen did.

COc1ccc(-c2noc(-c3cccn3CC(=O)Nc3cccc(C)c3)n2)cc1F	none
COc1ccc(-c2onc(C)c2C(=O)NCc2cccs2)cc1	none
Cc1ccc(C(=O)N2CCN(c3nnc4ccccn34)CC2)cc1	KDM5B inhibitor 28.2µM
CC(Sc1nc(-c2ccccc2)c(-c2ccccc2)o1)C(=O)NC1CC1 (centres undefined)	none
C[S+](=O)([O-])N1CC2(CCN(C(=O)CCC(=O)O)C2)Cc2ccccc21 (centres undefined)	KDM5B inhibitor 40µM
Cc1nc(CSc2ccc3c(c2)OCCCO3)oc1C	none
Cc1cc(SCC(=O)NC(=O)NC2CC2)nc2ccccc12	none
Cc1nc(-c2ccccn2)n[nH]1	none
Cc1ccc2nc(C(=O)NCCc3nc(C)cc(C(F)(F)F)n3)cn2c1	none
CSc1cccc(N=Cc2ccc(-c3ccccc3Cl)o2)c1	none
O=C(N[C@H]1CCN2C(=O)c3cc(-c4ccccc4)ccc3NC(=O)[C@H]12)c1cnccn1	none
N#CC1(C(N)=O)C(c2ccccc2)CC(=O)CC1c1ccccc1 (centres undefined)	none
Cc1nc2ccn(Cc3cccnc3)c(=O)c2cc1C(=O)N1CCN(c2ccccc2)CC1	none
CN(C)C(=O)c1nc(-c2ccc(Cl)cc2Cl)c2ccccn12	KDM5B inhibitor 89µM
CCOc1cccc(NC(=O)c2ccc(C)cc2)c1	none
Cc1ccccc1CC(=O)Nc1cc(S(=O)(=O)N2CCOCC2)ccc1N1CCOCC1	none
CCCCS(=O)(=O)N1CCCC2(C1)Nc1cccnc1NC2=NCc1ccccc1 (centres undefined)	KDM5B inhibitor 28.2µM
Cc1nc(N2CCC(C(=O)NCCC3=CCCCC3)CC2)cc(C(F)(F)F)n1	none
Cn1ncc2c(C(=O)NCc3ccncc3)cc(-c3ccc(F)cc3)nc21	KDM5B inhibitor 79µM
CCCOc1c(OC)cccc1C1CC(=O)Nc2c1c(C)nn2-c1ccc(Cl)nn1 (centres undefined)	none
CCOc1ccccc1NC(=O)Nc1nnc(N2CCCCCC2)s1	none
COCCNC(=O)[C@@H]1Cc2cn(Cc3ccccn3)c3cccc(c23)[C@H](CC(C)C)N1	none
O=C(c1ccc(Cl)cc1)N1CC2(CCCN2CC2CCCCC2)Cc2ccccc21 (centres undefined)	KDM5B inhibitor 56µM
O=c1c2c(nc3cc(-c4ccccc4)[nH]n13)CN(S(=O)(=O)c1cccs1)CC2	none
O=C(N[C@H]1CCN2C(=O)c3cc(-c4ccc(F)cc4F)ccc3NC(=O)[C@H]12)c1cccc(F)c1	none
Cc1nc2c(c(-c3ccc(Cl)cc3)n1)CCN(C(=O)Cc1cccc(Cl)c1)CC2	none
Clc1cccc(CN2CC(CNc3cccnc3)C3(C2)CN(c2ccccc2)C3)c1 (centres undefined)	KDM5B inhibitor 32µM
NC(=O)C1CCN(c2cc(-c3noc([C@@H]4CCCN4Cc4ccc(Cl)cc4)n3)ccn2)CC1	KDM5B inhibitor 31.6µM
Cc1cccc(-c2ccc3c(c2)C(=O)N2CC[C@H](NC(=O)c4cccs4)[C@H]2C(=O)N3)c1C	none
Cc1cn2nc(C(=O)NC(C)c3ccccc3)cc2c(N2CCCC2)n1 (centres undefined)	none
COc1ccccc1Oc1ccc2c(c1)C(=O)N(CC1CCCO1)C2=O (centres undefined)	none
Cc1cc(C)nc(NC(c2ccsc2)c2cc(C)sc2NC(=O)c2ccco2)n1 (centres undefined)	none
COC(=O)c1ccc(CO/N=C/c2ccc(Cl)cc2Cl)cc1	none
Cc1nc(N(C)C)ncc1C(=O)N[C@@H]1CCNC[C@H]1O	KDM5B inhibitor 14.1µM
C=CCNC(=O)C(NC(=O)c1cccs1)C1CCN(C(=O)c2ccc(F)cc2)CC1 (centres undefined)	KDM5B inhibitor 28.2µM
CN1CCN([C@H]2[C@@H]3OC[C@@H](O3)[C@@H](NCc3ccc(-c4ccccc4)cc3)[C@@H]2O)CC1	none
CC(=O)N1CCc2cc(NC(=O)CCc3ncc(-c4ccccc4F)o3)ccc21	none
CN(C)C(=O)c1ccnc(-c2nnc3ccc(N(C)Cc4ccccc4)nn23)c1	none
Clc1cccc(CSc2nc3ncccc3[nH]2)c1	none
CN(C)C(=O)c1nc(-c2ccc(Cl)nc2)c2ccccn12	KDM5B inhibitor 112µM
COc1ccc([C@@H]2c3c(C)nn(-c4ccccc4)c3NC(=O)[C@H]2NC(=O)c2ccc(Cl)cc2)cc1	none
COc1ccc(CN[C@H]2[C@H](O)[C@H](O)C[C@@H]2c2ccccc2)cc1	none
COc1ccc(NC(=O)C2CC(=O)Nc3nc(N4CCc5ccccc5C4)[nH]c(=O)c32)cc1 (centres undefined)	none
CCCn1c(SCc2ncc(-c3ccc(F)cc3)o2)n[nH]c1=O	none
CCc1ccc(CNc2nc3nc(CC)cc(=O)n3[nH]2)cc1	none
O=C(c1n[nH]c2c1CCCC2)N1CCc2c(nc3cc[nH]n3c2=O)C1	KDM5B inhibitor 28.2µM
Cc1cccc(CNC(=O)CSc2nc3ccccc3nc2C)c1	none
CCC(CO)Nc1ncnc2c1CN(C1CCCNCC1)C(=O)CN2C (centres undefined)	none
Cc1cccc(CN2CCCC3(CCN(c4cc(C)nc(N)n4)C3)C2=O)c1 (centres undefined)	none
Cc1ccccc1OC(=O)c1ccc(-c2ccccc2)cc1	none
COc1ccccc1CNS(=O)(=O)c1ccc(N2C(=O)C(C)CS2(=O)=O)cc1 (centres undefined)	none
CCc1nc2nccc(-c3cc4ccccc4o3)n2n1	none
O=C(CC1C=CCC1)Nc1ccc(SC2CCCC2)cc1 (centres undefined)	none
O=C(c1cc(C2CC2)nc2onc(C3CCCNC3)c12)N1CCC(F)CC1 (centres undefined)	none
O=C(CCOc1cccc(F)c1)N1CCC(c2nnc3n2CCC3)CC1	none
Cc1cccc(-c2cc(C(=O)O)c3c(Br)cccc3n2)c1	none
Cc1ccc2nc(CSc3nnc(N4CCCC4)n3-c3cccc(Cl)c3)cn2c1	none
CCc1ccc(CNC(=O)C2CCN(c3nc4ccccc4nc3C(F)(F)F)CC2)cc1	none
COc1ccc(-c2noc(-c3cccn3CC(=O)Nc3cc(C)ccc3OC)n2)cc1F	none
Cn1nccc1-c1ccc2ncn(-c3ccccc3)c(=O)c2n1	KDM5B inhibitor 32µM
Cc1ccc2nc(-c3ccccc3)cc(C(=O)NCCCn3ccnc3)c2c1	none
C[S+](=O)([O-])N1CC2(Cc3ccccc31)CN(C(=O)c1ccccc1)C2	none
Clc1ccc(Cl)c(-c2nn3c(CN4CCOCC4)nnc3s2)c1	none
C=C(C)Cn1c(N(C)C)nc2c1c(=O)[nH]c(=O)n2C	none
CCS(=O)(=O)N1CCC(C(=O)Nc2ccc(OC)c(OC)c2)CC1	none
O=C(COc1ccc(Cl)cc1)N1CCC[C@H]1c1nc(-c2ccc(F)cc2)no1	none
O=C(c1ccsc1)N1CCc2c(nc3cc[nH]n3c2=O)C1	KDM5B inhibitor 25.1µM
CCC(C)(C)C(=O)Nc1nc2c(s1)C(=O)CC(C)(C)C2	none
COc1ccc(C(=O)N[C@H]2C[C@H]3C(=O)Nc4ccccc4C(=O)N3C2)cc1	none
Cc1ccc(F)cc1NC(=O)C(C)(C)c1ccccc1	none
OCc1nc2ccccc2n1CC(O)COc1c(Cl)cccc1Cl (centres undefined)	none
CN(C)C(=O)c1ccc(NCC(=O)N2N=C(c3ccc(Cl)cc3)CC2c2ccco2)cc1 (centres undefined)	none
CCN(CC(=O)NCc1ccc(F)cc1)C(=O)c1ccc2c(c1)nnn2CC	none
CCOC(=O)C1(NC(=O)c2cc(Br)ccc2F)CCCCC1	none
O=C(NC[C@H]1O[C@H](Cc2cc(-c3ccc(F)cc3)on2)CC[C@@H]1O)c1ccncc1	none
CCOc1ccc(CNC(=O)c2ccc(NC(=O)c3nnc(C)s3)cc2)cc1	none
O=C1NCc2ccccc2CC12CCN(Cc1ccc(Oc3ccccc3)cc1)C2 (centres undefined)	none
O=C(c1nc(-c2ccc(Cl)cc2)c2ccccn12)N1CCN(c2ncccn2)CC1	KDM5B inhibitor 25.1µM

Compound activity: PubChem BioAssay, National Center for Advancing Translational Sciences (NCATS)
